Rows were chosen to be rich in hits. Some 14% of all compounds tested hit in one or more screens of this group.
HCMV antiviral = human cytomegalovirus inhibition; HFF cells, HCMV-luciferase reporter, 72 h; hits give low values; hit rate 4.5% among 410,000; activity change, negative = inhibition, % at 57.5 µM; in the data active means activity change below about -60%; inconclusive means no clear call, values can overlap the other calls; inactive means above about -39%
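Inhibition of viral replication was scored as loss of reporter luminescence in HFFs infected with HCMV-luciferase (MOI 1 PFU/cell) for 72 h; compounds tested at 2 doses, normalized to buffer and Salinomycin controls.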
Giardia FBPA inh = blocks Giardia fructose-bisphosphate aldolase activity. Potency, µM (doses to about 59.6 µM), most hits filed as inhibitors. A8B2U2. purified Giardia FBPA. hit rate 0.71% among 290,000; further: nearly all actives have a fitted effect of over 55% in size
Target sequence (A8B2U2 whole entry, looked up): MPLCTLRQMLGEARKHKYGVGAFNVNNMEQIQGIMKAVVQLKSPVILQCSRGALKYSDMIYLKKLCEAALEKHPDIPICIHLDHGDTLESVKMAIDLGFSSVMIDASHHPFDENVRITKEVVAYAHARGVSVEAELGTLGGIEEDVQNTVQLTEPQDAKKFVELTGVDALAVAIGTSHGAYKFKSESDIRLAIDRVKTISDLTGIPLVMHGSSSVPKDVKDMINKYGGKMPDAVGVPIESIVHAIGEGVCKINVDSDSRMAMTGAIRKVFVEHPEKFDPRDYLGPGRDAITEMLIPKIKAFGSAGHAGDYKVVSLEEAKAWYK
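Giardia FBPA (40 nM reagent) was preincubated 10 min at RT with compound (up to 57.5 uM final), then substrate plus GAPDH/TPI/NAD/arsenate coupling system with diaphorase/resazurin was added; resorufin fluorescence (525/598 nm) was read after 20 min.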
Pf growth 48h = P. falciparum growth inhibition at 48 hours (one generation). P. falciparum luciferase growth in erythrocytes, 48 h. AID 504832. hit rate 5.9% among 310,000. Potency, µM (titrated, usually from 28.7 µM), hits mostly inhibitors
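Luciferase-expressing P. falciparum in infected erythrocytes (2% hematocrit, 0.1% parasitemia final) in RPMI 1640/0.5% Albumax were exposed to compound for 48 hours at 37 C, 5% CO2; growth read as luminescence.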
Pf growth 96h = P. falciparum growth inhibition at 96 hour, primary screen for plastid delayed-death inhibitors; P. falciparum luciferase reporter growth, 96 h; Potency, µM (series often up to 28.7 µM), usual class: inhibitors; hit rate 6.9% among 320,000; AID 504834
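Compounds incubated with erythrocytes infected by luciferase-expressing P. falciparum (2% hematocrit, 0.05% parasitemia final) for 96 hours, 37 C in 5% CO2. Growth inhibition scored as decreased luciferase luminescence.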
Sm TGR block = S. mansoni TGR enzyme inhibition; AID 485364; purified TGR, DTNB reduction, TNB absorbance 405 nm; Potency, µM (titrated, usually from 114 µM), hits mostly inhibitors; hit rate 3% among 360,000; further: nearly all actives have a fitted effect of over 60% in size
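Kinetic colorimetric format: TGR-catalysed, NADPH-driven DTNB reduction monitored via TNB absorbance. Enzyme dispensed at 20 nM; compound exposure 15 min at room temperature before reaction start.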
Hits are given with their value; i = inactive; ? = inconclusive; nt = no result given; ! = not active in a repeat; [ ] = another dose, or the depositor's remark. Unless noted, the call rests on the fitted dose curve; in most records, active means well fitted curve in the direction sought with a large enough effect; inconclusive means small, poorly fitted or top-dose-only effect, or another doubt; inactive means no such curve, though single readings can be large; an effect the other way counts as inactive or inconclusive.

SMILES	HCMV antiviral	Giardia FBPA inh	Pf growth 48h	Pf growth 96h	Sm TGR block
CCCCNC(=O)CCn1c(=O)c2cccn2c2cccnc21	i	nt	nt	nt	i
O=S(=O)(c1cccs1)N1CCN(Cc2cccc(F)c2)CC1	i	i	i	i	i
COc1ccc2c(c1)[C@@H](NC(=O)OCc1ccccc1)[C@H](C)[C@@H](c1ccccc1)N2Cc1cccc(F)c1	i	nt	nt	nt	nt
CC(Nc1cc(N2CCN(C(=O)C(C)(C)C)CC2)ccc1[N+](=O)[O-])c1ccccc1 (stereo not drawn)	i	i	8.3µM	2.1µM	i
Cc1c(N)cc[n+](CC(=O)c2ccccc2)c1C	-76	i	i	i	i
COc1ccc(-c2noc(CCC(=O)NCc3cccnc3)n2)cc1	i	i	i	i	i
COC(=O)[C@@H](NCc1ccc(B(O)O)cc1)C(C)C	i	nt	nt	nt	nt
Cc1ccc(NC(=O)c2cnn(-c3ccccc3)c2C)cc1C	-61	i	i	i	i
CN(c1ccccc1)c1ccc(/C=C(\C#N)c2nnc3n2CCCCC3)cc1[N+](=O)[O-]	-78	i	?	?	i
CCCCNC(=O)C1(C)CCC(=O)N1C1CCN(Cc2ccccc2)CC1 (stereo not drawn)	i	nt	nt	nt	nt
CCN(C(=O)C12CC3CC(CC(C3)C1)C2)C1CCS(=O)(=O)C1 (stereo not drawn)	i	nt	i	i	i
CC(=O)Nc1ccc(N(C(=O)c2cnccn2)C(C(=O)NC2CCCCC2)c2ccc(O)cc2)cc1 (stereo not drawn)	i	i	i	i	16µM
C#CCOCCOCCOCCNc1nc(N2CCN(C(=O)[C@H]([C@@H](C)CC)n3cc(CCCN=C(N)N)nn3)CC2)nc(N2CCN(C(=O)[C@H](CCCCN)n3cc(CC(C)O)nn3)CC2)n1 (stereo partly drawn)	i	nt	i	?	i
CC(C)(Cc1nc2ccccc2[nH]1)c1nc2ccccc2[nH]1	i	nt	nt	nt	nt
Cc1ccc2nc(NC(=O)c3ccc(S(=O)(=O)N4CCCc5ccccc54)cc3)sc2c1	-90!	i	?	?	i
CSc1nnc(-c2ccccc2Cl)n1N	i	i	i	10.4µM	i
COc1ccc(NC(=O)C/C(C)=N/NC(=O)c2cnccn2)c(OC)c1	i	i	i	i	i
NNC(=O)COc1ccc(-c2nccc(-c3ccc(F)cc3)n2)cc1	i	i	?	11.7µM	i
COC(=O)N1CC(c2ccccc2)CC1=O (stereo not drawn)	i	i	i	i	i
Cc1ccc(NC(=O)/C(=C/c2cccc([N+](=O)[O-])c2)NC(=O)C2CCCCC2)c(C)c1	-96.3	nt	?	?	i
COc1ccc(CNCC(O)(c2ccccc2)c2ccccc2)cc1OC	i	i	?	?	i
COC(=O)C1=C(c2ccc3ccccc3c2)C[C@@H]2CC[C@H]1N2C(=O)NCC1CC1	i	nt	3.3µM	?	?
CCOCc1c(C(=O)N2CCN(CC(=O)Nc3ccc(F)cc3)CC2)oc2ccccc12	i	nt	?	?	i
CCOc1ccc(S(=O)(=O)N2CCOCC2)cc1NC(=O)CN1C(=O)NC(CC)(c2ccccc2)C1=O (stereo not drawn)	i	nt	12µM	?	i
c1ccc(-c2nc3ccccn3c2NCc2ccc3c(c2)OCO3)cc1	i	i	?	i	i
SMILES	HCMV antiviral	Giardia FBPA inh	Pf growth 48h	Pf growth 96h	Sm TGR block
COc1ccc(-c2c(C(F)(F)F)oc3c(CN4CCN(C)CC4)c(O)ccc3c2=O)cc1	i	i	3.3µM	?	i
Cc1ccc2[nH]c3c(N4CCN(Cc5ccc6c(c5)OCO6)CC4)ncnc3c2c1	?	i	?	nt	i
O=C(C1CCC(CNc2nc(=S)[nH]c3ccccc23)CC1)N1CCN(c2ccccn2)CC1 (stereo not drawn)	-107.4	i	?	i	i
CCN1C(=O)[C@H]2[C@@H](c3ccc(-c4ccc(Cl)c(Cl)c4)cc3)N[C@@](CC(C)C)(C(=O)OC)[C@H]2C1=O	i	nt	12µM	4.7µM	?
CCOc1ccc2nc(NC(=S)NCc3ccccc3)sc2c1	i	i	nt	4.1µM	i
COc1ccc(-c2c(C)oc3c(CN4CCN(C)CC4)c(O)ccc3c2=O)cc1	-63	i	i	?	i
COc1ccccc1CN1CCC2(CC1)CCN(C(=O)c1csnn1)CC2	nt	i	nt	nt	nt
O=C(CN1CCSC1=O)Nc1ccc(N2CCOCC2)cc1	i	nt	i	i	i
CCOC(=O)N1CCN(C(=O)CN(Cc2ccc(Cl)cc2)S(=O)(=O)c2ccc(C)cc2)CC1	i	i	nt	1.9µM	i
Cc1cc(/C=C2/SC(=S)N(c3ccc([N+](=O)[O-])cc3)C2=O)c(C)n1-c1cccnc1	-83	i	13µM	i	i
Cc1ccc(SCC(=O)N2c3ccccc3Sc3ccccc32)cc1	i	i	?	i	?
CCCCCCCCCCCCCCCC(=O)OCC(COC(=O)CCCCCCCCCCCCCCC)OC(=O)CCCCCCCCCCCCCCC	nt	nt	i	i	nt
CN1CCN(c2ccc([N+](=O)[O-])c(Sc3nncn3C)c2)CC1	i	i	i	?	i
CCCCNC(=O)c1onc(CSc2ccncc2)c1C(=O)NCCCC	i	i	?	i	i
O=C(CN1C(=O)CCS(=O)(=O)c2ccccc21)NCc1ccccc1	i	i	i	2.62µM	i
COc1ccc(-c2nc3cnc(Nc4ccc(F)c(Cl)c4)cc3n2C)cc1OC	i	nt	nt	nt	nt
CCCCCNC(=O)C(C1CC1)n1c(=O)c(-c2ccccc2)nc2ccccc21 (stereo not drawn)	-69	nt	nt	nt	nt
O=C(c1ccc(Cl)c(S(=O)(=O)N2CCCCC2)c1)N1CCN(c2ccccc2)CC1	-77	nt	i	i	i
O=C1CCC(C(=O)N2CCSCC2)CN1CCc1cccc(F)c1 (stereo not drawn)	i	i	i	i	i
O=C(c1ccco1)N1CCN(C(=O)c2cccc3c2C(=O)N(Cc2cccnc2)C3)CC1	i	i	nt	i	i
COc1cccc(N2CCN(C(=O)c3cccn4c(=O)c5c(C)c(C)sc5nc34)CC2)c1	i	i	i	?	i
CC(C)Cc1csc(NC(=O)c2ccc(Br)cc2)c1C(=O)O	i	i	i	i	i
CCN1CCN(Cc2cc(Br)cc(Br)c2O)CC1	i	i	1.7µM	nt	i
CCN(CC)CCNC(=O)c1ccc(NC(=O)c2cn(-c3ccc(F)cc3)nc2-c2cccc(OC)c2)cc1	-66	i	1.9µM	1µM	i
O=Cc1cc(OCc2ccccc2)ccc1[B-](F)(F)F	i	nt	nt	nt	nt
OCCN(CCO)CC(O)COc1ccc(Br)cc1 (stereo not drawn)	i	i	i	i	i
Clc1ccc(OCCOCCNCc2ccccc2)cc1Cl	i	i	i	13µM	i
COc1ccc2c(c1)O/C(=C\c1ccco1)C2=O	i	?	i	i	7.9µM
CCc1ccc(N(C(=O)c2snc(C(N)=O)c2N)C(C(=O)NC2CCCC2)c2ccncc2)cc1 (stereo not drawn)	i	nt	?	i	i
O=C(NCc1ccccc1)c1ccc(C(=O)N(C2CCCCC2)C2CCCCC2)cc1	i	i	nt	9.3µM	i
